Bioassay records (PubChem)
A selection: hits, their analogues and other compounds. The true share with any hit is near 3.6%.
Pf apPOL inh = Pf-apPOL DNA polymerase inhibition; Recombinant Pf-apPOL, molecular beacon fluorescence, 1.5 h; AID 1794808; hit rate 0.25% among 210,000; inhibition, % at 10 µM
mHTT-CaM PPI inh = inhibitors of human mutant huntingtin-calmodulin interaction; P42858; AlphaScreen His-mHTT/GST-CaM binding, luminescence; inhibition, % at 15 µM; hit rate 3.6% among 190,000; AID 1671202;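 further: 0% = both proteins with DMSO and 100% = one protein alone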
Active calls of the source: *; ! = not active in a repeat. No stated cut-off is given here; in the data, active means inhibition above about 50%; inactive means the rest.

`CCCS(=O)(=O)N1CCCc2ccc(NC(=O)c3ccccc3F)cc21` gave Pf apPOL inh -6.2 and mHTT-CaM PPI inh -17.6.
COc1ccc(Nc2nnc(-c3ccc(C)c(S(N)(=O)=O)c3)c3ccccc23)cc1C(N)=O was read as Pf apPOL inh -6.0 and mHTT-CaM PPI inh 53.6*.
`CCCN1CCC(NCCc2ccc(F)cc2)CC1` gave Pf apPOL inh -2.6 and mHTT-CaM PPI inh -14.4.
For COc1ccccc1C1CC(c2cccc(F)c2)=NN1C(=O)CN1CCOCC1 (stereo not given) the results were Pf apPOL inh -3.2 and mHTT-CaM PPI inh 65.7*.
For NS(=O)(=O)c1ccc2c(c1)C1C=CCC1C(c1ccc(Cl)cc1Cl)N2 (stereo not given) the results were Pf apPOL inh -1.7 and mHTT-CaM PPI inh 79.0*.
C[C@@H]1C(c2cccc(Cl)c2)=NN(c2ccccc2)[C@H]1C(=O)N1CCOC1=O was read as Pf apPOL inh -6.2 and mHTT-CaM PPI inh -24.0.
For O=C(CSc1nc(O)c(Cc2ccccc2)c(=O)[nH]1)Nc1ccc(Cl)cc1 the results were Pf apPOL inh -0.3 and mHTT-CaM PPI inh -4.6.
For CCCN1CCN(C2CCN(C(=O)c3ccc(OC)c(OC)c3)CC2)C1=O the results were Pf apPOL inh -5.0 and mHTT-CaM PPI inh 3.4.
`COc1ccccc1C=C1Oc2c(ccc3c2CN(Cc2cccnc2)CO3)C1=O` gave Pf apPOL inh -27.8 and mHTT-CaM PPI inh 41.7.
`COc1ccc(-c2cc(C(=O)N3CCCC3c3cc(C)on3)on2)cc1` (stereo not given) gave Pf apPOL inh -1.0 and mHTT-CaM PPI inh 5.2.
For O=C(c1ccoc1)N1CCCC2(C1)Nc1ccccc1NC2=NCc1ccccc1 (stereo not given) the results were Pf apPOL inh 4.3 and mHTT-CaM PPI inh 99.7*.
Screening CCn1cc2c3c(cccc31)CN(C(=O)c1ccc(OC)c(F)c1)CC2 returned Pf apPOL inh -4.8 and mHTT-CaM PPI inh 52.2*.
`O=C(c1ccc(F)cc1)N1CCC(CCNS(=O)(=O)c2cccc3cccnc23)CC1` gave Pf apPOL inh -4.3 and mHTT-CaM PPI inh 44.6.
O=S(=O)(NCCc1csc2nc(-c3ccccc3F)nn12)c1cccc(Cl)c1 was read as Pf apPOL inh -6.1 and mHTT-CaM PPI inh -7.1.
`CCn1ccc2oc(C)c(C(=O)N3CCC(C)CC3)c2c1=O` gave Pf apPOL inh 0.2 and mHTT-CaM PPI inh -10.1.
CCCCC(=O)NC(c1ccccc1Cl)c1cc([N+](=O)[O-])c2cccnc2c1O (stereo not given) was read as Pf apPOL inh -9.9 and mHTT-CaM PPI inh 100.0*.
`CCOC(=O)c1cnc2nc(C)ccc2c1Nc1cc(F)ccc1Cl` gave Pf apPOL inh -0.3 and mHTT-CaM PPI inh 42.5.
Screening Cc1noc(C)c1CN1CCC(NC(=O)c2ccc(F)c(F)c2)CC1 returned Pf apPOL inh 0.3 and mHTT-CaM PPI inh 3.8.
Screening CC(C)Sc1ccc(-c2nnc(NC(=O)Nc3ccccc3)o2)cc1 returned Pf apPOL inh -5.8 and mHTT-CaM PPI inh -13.8.
`COc1ccc(C2/C=C\CN(C(=O)Oc3ccc(C(F)(F)F)cc3)CC(=O)N2Cc2ccc(F)cc2)cc1` (stereo not given) gave Pf apPOL inh -0.7 and mHTT-CaM PPI inh 79.4*.
For CCc1ccc(-n2[nH]c3c(cnc4ccc(C(=O)NC(C)C)cc43)c2=O)cc1 the results were Pf apPOL inh -4.5 and mHTT-CaM PPI inh -5.0.
For O=C(Cc1ccccc1)Nc1cccc(NC(=O)Cc2ccccc2)n1 the results were Pf apPOL inh 64.6* and mHTT-CaM PPI inh -4.3.
For O=c1[nH]c(/C=C/c2cccnc2)nc2ccccc12 the results were Pf apPOL inh -4.3 and mHTT-CaM PPI inh 100.3*.
Screening COc1ccc(-c2nccc(C3CCCN(C(=O)Cc4ccc(F)cc4)C3)n2)cc1 (stereo not given) returned Pf apPOL inh 0.9 and mHTT-CaM PPI inh 22.0.
Screening Cc1ccccc1-c1cc(-c2ccccc2O)on1 returned Pf apPOL inh -8.4 and mHTT-CaM PPI inh -42.3.
`CCn1ccc2c(cc(C(=O)NCc3ccc(F)c(Cl)c3)n2C)c1=O` gave Pf apPOL inh 2.0 and mHTT-CaM PPI inh -2.2.
Screening O=S(=O)(c1ccc(F)cc1)N1CCCc2ccccc21 returned Pf apPOL inh 3.8 and mHTT-CaM PPI inh -37.9.
COc1cc(-c2noc(C)c2/C=C/c2ccc(N)cc2)cc(OC)c1OC was read as Pf apPOL inh -4.6 and mHTT-CaM PPI inh 52.7*.
Screening COc1cccc(C(=O)NCCCc2ccc(N(C)C)cc2)c1OC returned Pf apPOL inh 5.1 and mHTT-CaM PPI inh 20.6.
`Cc1ccc(NC(=O)c2cc(C)n3nccc3n2)c(F)c1` gave Pf apPOL inh -4.6 and mHTT-CaM PPI inh -12.0.
CCOC(=O)c1cnc2nc(C)ccc2c1Nc1ccc(F)c(F)c1 was read as Pf apPOL inh -3.7 and mHTT-CaM PPI inh 33.7.
Screening O=C(Cc1ccccc1[N+](=O)[O-])Nc1ccc(Nc2ccccc2)cc1 returned Pf apPOL inh -0.1 and mHTT-CaM PPI inh 17.6.
Screening COc1ccc(Cl)cc1C(=O)Nc1ccc(F)cc1 returned Pf apPOL inh 1.4 and mHTT-CaM PPI inh -8.1.
For Cc1ccc(S(=O)(=O)NC2CCCCC2)cc1[N+](=O)[O-] the results were Pf apPOL inh -1.5 and mHTT-CaM PPI inh -0.3.
COc1ccc(-c2nnc(-c3ccc(OC)cc3)nn2)cc1 was read as Pf apPOL inh -1.8 and mHTT-CaM PPI inh 1.0.
Screening Cc1ccc(-c2nc3cc(Cl)ccc3o2)cc1NC(=O)c1ccccc1Cl returned Pf apPOL inh 2.5 and mHTT-CaM PPI inh 0.3.
Screening O=C(O)c1cncc(-c2ccccc2)c1 returned Pf apPOL inh 79.9*.
CC(=O)NC(c1ccc2c(c1)OCO2)c1cc(Cl)c2cccnc2c1O (stereo not given) was read as Pf apPOL inh -6.1 and mHTT-CaM PPI inh 100.0*.
Screening COc1ccc(-c2csc(NC(=O)c3cccs3)n2)cc1 returned Pf apPOL inh -4.9 and mHTT-CaM PPI inh 3.2.
`CC(C)(C)C(=O)NC(Nc1ccc([N+](=O)[O-])cc1)C(Cl)(Cl)Cl` (stereo not given) gave Pf apPOL inh 16.1 and mHTT-CaM PPI inh 12.0.
Screening CCc1ccccc1NC(=O)c1noc2c1CC(C)CC2 (stereo not given) returned Pf apPOL inh -0.8 and mHTT-CaM PPI inh -34.3.
`Cc1[nH]n2c(=O)cc(Cc3ccccc3)nc2c1-c1ccc(Cl)cc1` gave Pf apPOL inh -3.3 and mHTT-CaM PPI inh 62.5*.
CC1=NN(c2ccccc2)C(=O)/C1=C/c1ccccc1F was read as Pf apPOL inh -3.9 and mHTT-CaM PPI inh 32.0.
`CC(C)(C)c1cc(C(c2ccccn2)N2CCCCC2)cc(C(C)(C)C)c1O` (stereo not given) gave Pf apPOL inh -4.6 and mHTT-CaM PPI inh 77.2*.
Screening CCOC(=O)c1cc(-c2ccnn2S(=O)(=O)c2cccc(C(F)(F)F)c2)on1 returned Pf apPOL inh 81.9*.
Screening Cc1cnc2c(ccc3c(C)c(C)cnc32)c1C returned mHTT-CaM PPI inh 100.2*.
For COc1cccc(/C=C(\C#N)c2nc3ccccc3s2)c1OC the results were Pf apPOL inh 1.3 and mHTT-CaM PPI inh -2.0.
Cc1ccccc1NC(=O)N1CCCC1c1nc(-c2cccc(Cl)c2)no1 (stereo not given) was read as Pf apPOL inh -3.2 and mHTT-CaM PPI inh -7.0.
For CCn1cc2c3c(cccc31)CN(C(=O)c1ccco1)CC2 the results were Pf apPOL inh -2.5 and mHTT-CaM PPI inh -7.6.
